# Measurements published in PubChem BioAssay AID588342 (National Center for Advancing Translational Sciences (NCATS), 2011).
# Hit rate of the full screen: of about 360,000 compounds, about 25,000 (6.9%) were called active. Roughly 9% stayed inconclusive and do not appear here. The full list was thinned out, with actives kept by preference. A number with no mark means an inactive call. Calls come from the whole dose curve; as a rule, active = well fitted inhibition curve with a large enough effect; inconclusive = small, poorly fitted or top-dose-only effect; inactive = flat fitted curve, though single readings scatter.
# Molecular target: Luciferin 4-monooxygenase (Photinus pyralis) (UniProt P08659)
# Assay: qHTS profiling assay for firefly luciferase inhibitor/activator using purifed enzyme and Km concentrations of substrates (counterscreen for miR-21 project); note: nearly all actives have a fitted effect of over 55% in size;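 for activity change, negative = inhibition: plate controls were vehicle for no effect and reference inhibitor for full effect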
# Conditions: purified FLuc, luminescence inhibition; series mostly up to 57.5 µM; activity change, negative = inhibition: at the top concentration
# Procedure, shortened: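 Purified P. pyralis luciferase, 10 nM final, with Km-level 10 uM D-luciferin and 10 uM ATP in 50 mM Tris acetate pH 7.5, 10 mM Mg acetate, 0.01% Tween-20, 0.05% BSA; 6-point qHTS titration about 60 µM downward; luminescence read.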
# Potency is the fitted concentration of half-maximal effect.
# Luciferin 4-monooxygenase (Photinus pyralis), sequence (P08659 whole entry, looked up): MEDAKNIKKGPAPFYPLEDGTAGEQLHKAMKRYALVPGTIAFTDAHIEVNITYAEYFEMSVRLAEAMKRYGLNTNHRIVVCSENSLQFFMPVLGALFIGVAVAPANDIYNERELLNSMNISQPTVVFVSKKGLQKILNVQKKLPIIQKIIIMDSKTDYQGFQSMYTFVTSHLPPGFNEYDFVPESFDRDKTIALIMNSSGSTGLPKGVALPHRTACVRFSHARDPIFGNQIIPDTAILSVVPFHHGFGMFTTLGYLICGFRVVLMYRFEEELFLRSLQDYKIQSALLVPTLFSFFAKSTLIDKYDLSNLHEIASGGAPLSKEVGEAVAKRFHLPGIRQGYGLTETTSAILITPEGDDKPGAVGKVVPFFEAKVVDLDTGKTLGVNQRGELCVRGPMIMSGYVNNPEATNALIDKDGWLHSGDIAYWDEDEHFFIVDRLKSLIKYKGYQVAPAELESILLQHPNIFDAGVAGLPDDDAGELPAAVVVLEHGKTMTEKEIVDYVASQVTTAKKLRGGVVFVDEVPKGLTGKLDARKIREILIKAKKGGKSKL
Structure (SMILES),"activity change, negative = inhibition [%]",Potency
CC(Sc1nncn1C)C(=O)Nc1ccccc1-c1ccccc1 (configuration not stated),1.84,
CC1(C)N=C(SCc2ccccc2Cl)c2ccccc2N1,-13.1,
COc1cc(OC)c(NC(=O)c2c3c(nn2C)-c2ccccc2SC3)cc1Cl,-3.89,
CCCCOc1ccc(C(=O)N2CC(=O)Nc3ccc(Br)cc3C2c2ccc(F)cc2)cc1 (configuration not stated),2.33,
CCN(C(=O)COc1cccnc1[N+](=O)[O-])C1CCS(=O)(=O)C1 (configuration not stated),5.49,
COc1ccc(-c2cn3ccc(C)cc3n2)cc1,,0.19 µM (active)
CCc1nc2onc(C)c2c(=O)n1CC(=O)O,-0.818,
Cc1c(Cl)cccc1NC(=O)C(=O)NCCc1csc2nc(-c3ccccc3F)nn12,-6.1,
Oc1ccc(/C=N/NC2=NCCCCC2)c(O)c1,,13.5 µM (active)
O=C(NCc1ccccc1Cl)C1=Cc2cc(Br)ccc2OC1,2.86,
Cc1ccc(NC(=S)NCCc2ccc(Cl)cc2)c(C)c1,-4.33,
CC(C)CC(=O)N1CCN(Cc2ccccc2Br)CC1,1.19,
Cc1ccc(NC(=O)CN2C(=O)CC(C)Sc3ccccc32)c(C)c1 (configuration not stated),-9.71,
CCOc1ccc(C(=O)CCN2CCOCC2)cc1,1.6,
COc1ccc(CCNC(=O)Cn2c(=O)n(-c3ccccc3)c(=O)c3c(C)c(C)sc32)cc1OC,-0.147,
Cc1cc(F)ccc1NC1(c2ccccc2)C(=O)c2ccccc2C1=O,-12.8,
C/C(=N\NC(=O)c1ccoc1C)c1ccccc1O,,15.1 µM (active)
O=C(NCC(c1ccc2c(c1)OCO2)N1CCN(c2ccccc2)CC1)C(=O)Nc1ccccc1F (configuration not stated),-9.43,
CN(C)c1nc(-c2cccnc2)nc(-c2ccc(Cl)cc2)c1C#N,0.952,
CC1CN(C(=S)SCC(=O)c2ccccc2)CC(C)O1 (configuration not stated),-1.21,
O=C(NCc1ccccc1)c1ccc2c(c1)nc1n2CCCCC1,,19 µM (active)
Cc1c(C(C)CCCO)oc(=O)c2c1Oc1c(C)c(C(C)C[C@@H](C)O)oc(=O)c1C2 (some centres not stated),2.46,
CSc1ccc(/C=N\NC(=O)CC(=O)NC(C)C)cc1,-5.08,
CC(C)(C)OC(=O)NCCCCCNC(=O)c1nc[nH]c1C(=O)NCc1ccccc1,-15.1,
O=C(Cn1cc(C(=O)c2cccs2)c2ccccc21)NCc1cccs1,,19 µM (active)
O=C(OCc1nnc(-c2ccccc2)o1)c1cc(=O)[nH]c2ccccc12,4.33,

Structure (SMILES),"activity change, negative = inhibition [%]",Potency
CC(C)c1ccc(C(=O)NCCCc2ccccc2)cc1,,10.7 µM (active)
CCC(=O)N1CCc2cc(Br)cc(S(=O)(=O)CCC(=O)NCCc3ccc(OC)c(OC)c3)c21,-1.48,
COc1cccc(/C=N/Nc2ncc(C(F)(F)F)cc2Cl)c1O,-8.77,
COc1cccc(NC(=O)CSC2=Nc3ccccc3C3=NC(CC(=O)NC4CCCCC4)C(=O)N23)c1 (configuration not stated),1.39,
O=C(CCC1N=C2c3ccccc3N=C(SCc3ccccc3F)N2C1=O)NCCc1ccccc1 (configuration not stated),-5,
CCc1ccc(-c2nnn(Cc3nn[nH]n3)n2)cc1,,26.9 µM (active)
Cc1ccc2nc(C)c3c(c2c1)N(c1ccccc1)CC3,0.878,
Cn1cc[n+](C)c1COc1ccc(C=O)cc1,-0.526,
COc1ccc(Nc2ncnc3sc(C)cc23)cc1,,16.9 µM (active)
Cc1cc(=O)oc(C)c1C(=O)Nc1cnc2ccccc2c1,-0.785,
O=C(c1cc(COc2c(F)cccc2F)on1)N1CCSCC1,,19 µM (active)
CCCN(CC(=O)NC(=O)NC1CCCCC1)CC(=O)Nc1cc(Cl)ccc1Cl,-0.397,
CC[N+]1(CC)CC2=Cc3ccccc3CC2C1 (configuration not stated),-0.581,
CN(CC(=O)NC(=O)Nc1ccccc1F)Cc1ccccc1,-17.3,
CC12CCC(C(=O)N3CCN(c4ncccn4)CC3)(c3nc4ccccc4nc31)C2(C)C (configuration not stated),4.23,
O=C(Nc1ccc(OC(F)(F)F)cc1)c1cc2c(=O)n3ccccc3nc2s1,1.26,
CCc1ccc(C2CC(=O)c3c([nH]c(C(=O)OCc4ccc(C)cc4)c3C)C2)cc1 (configuration not stated),0.719,
CC(=O)OCCN(CCCn1c(-c2ccncc2)nc2ccccc21)c1nc(-c2ccc(C)cc2)cs1,1.22,
COc1ccccc1C(=O)OCC(=O)NCCNC(=O)COC(=O)c1ccccc1OC,-0.745,
Cn1c(SCC(=O)Nc2nccs2)nnc1-c1cccnc1,2.95,
CC(=O)NCCc1nc2cc(NC(=O)c3ccccc3)ccc2n1C,,16.9 µM (active)
O=S(=O)(c1cccc(S(=O)(=O)N2CCC(n3nnc4ccccc43)CC2)c1)N1CCCCC1,0.624,
Cc1n[nH]c(=O)nc1N/N=C/c1cccs1,-11.1,
Cc1ccc(Nc2nc(C)cc(C)c2C(N)=O)cc1,-1.84,
CC1(C)CC(=O)c2c(n(S(=O)(=O)c3ccccc3)c3ccc(NS(=O)(=O)c4ccccc4)cc23)C1,1.26,
Cc1cccc(-c2nc(SCC(=O)Nc3cc(C)on3)c3c(=O)n(C)c(=O)n(C)c3n2)c1,-3.67,
